Screens (PubChem BioAssay)
Only some compounds are listed: those with a hit (about 3.3% of all), similar ones and a draw of the others.
HttQ103 aggreg: mutant huntingtin aggregation inhibition | PC12 HttQ103-GFP aggregates, Acumen cytometry, 40 h | AID 1688 | Potency, µM (doses to about 46.1 µM), without a hit: at the top dose activity change, negative = inhibition, hits mostly inhibitors | hit rate 1.1% among 220,000; further: potency means the concentration at half of the fitted maximal effect; on the % scale 0 is the no-effect control and ±100 the full control effect; nearly all actives have a fitted effect of over 60% in size
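Huntingtin Q103 exon 1–GFP aggregates in induced PC12 cells (100 nM tebufenozide) were quantified by cytometry from lysates, with compounds dosed in titration.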
HTT cytoprotect: Huntington cell model cytoprotection by ATP luminescence | PC12 HTT-Q103 induced, cytoprotection, ATP luminescence, 40 h | Potency, µM (titrated, usually from 56.4 µM), for inactives: cytoprotection (ATP increase), usual class: activators | hit rate 0.14% among 230,000; further: potency means the concentration at half of the fitted maximal effect; % of control where 0% means no effect; nearly all actives have a fitted effect of over 45% in size
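PC12 cells with ecdysone-inducible HTT exon 1 Q103-GFP, induced with 100 nM tebufenozide and co-treated with library compounds in a dose series (1536-well, 1500 cells/well). Cytoprotection read as ATP content by ATPlite luminescence.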
NPSR antag: neuropeptide S receptor (human) antagonism, cAMP; Q6W5P4; CHO-NPSR cells, cAMP TR-FRET, antagonist mode; Potency, µM (titrated, usually from 38.3 µM), for the others: at the top dose activity change, negative = inhibition, hits mostly inhibitors; hit rate 1% among 220,000; AID 1461; further: potency means the concentration at half of the fitted maximal effect; on the % scale 0 is the no-effect control and ±100 the full control effect; nearly all actives have a fitted effect of over 50% in size
Target sequence (Q6W5P4 whole entry, looked up): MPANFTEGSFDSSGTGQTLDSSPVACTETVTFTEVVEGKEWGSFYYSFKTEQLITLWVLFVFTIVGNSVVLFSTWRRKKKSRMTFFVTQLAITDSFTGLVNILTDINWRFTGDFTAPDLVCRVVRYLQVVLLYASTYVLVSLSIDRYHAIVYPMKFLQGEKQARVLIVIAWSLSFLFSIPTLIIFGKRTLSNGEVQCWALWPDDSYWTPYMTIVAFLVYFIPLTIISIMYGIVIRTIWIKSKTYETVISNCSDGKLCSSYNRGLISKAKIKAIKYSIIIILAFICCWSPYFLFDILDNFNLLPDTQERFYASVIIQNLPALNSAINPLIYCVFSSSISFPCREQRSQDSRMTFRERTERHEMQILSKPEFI
PNC inhibitor: perinucleolar compartment assembly inhibition | activity change (PNC), negative = inhibition, % at 10 µM | PC3M PTB-GFP, PNC prevalence imaging, 16 h; stronger effect = lower value | hit rate 3.1% among 140,000;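 active means readout at or below -70, meaning at least 70% loss of cells showing the perinucleolar compartment, a nuclear body marking cancer cells; inconclusive means readout between -30 and a set limit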;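 further: plate controls were DMSO wells for no effect and camptothecin positive control wells for full effect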
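PC3M cells stably expressing PTB-GFP, 750–1000 cells/well, treated 16 h at 37 °C with compound (23 nl of library stock), in duplicate. After paraformaldehyde fixation and Hoechst stain, imaged at 20x; PNC prevalence scored by image analysis.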
ALOX12 inhib: 12-hLO (ALOX12) enzyme inhibition; purified 12-hLO, xylenol orange hydroperoxide absorbance; hit rate 0.12% among 150,000; Potency, µM (titrated, usually from 57.1 µM), for the others: top-dose activity change, negative = inhibition, usual class: inhibitors; AID 1452; further: potency means the concentration at half of the fitted maximal effect; on the % scale 0 is the no-effect control and ±100 the full control effect; nearly all actives have a fitted effect of over 55% in size
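Purified human 12hLO (150 nM final) was preincubated with compounds for 15 min at room temperature in 25 mM Hepes pH 7.0, 0.01% Triton X-100, then reacted with 40 uM arachidonic acid for 30 min. Hydroperoxide was detected with ferrous iron/xylenol orange.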
IMPase cell inh: cell-permeable inhibitors of inositol monophosphatase (IMPase); P97697; CHO-M1 cells, IP1 accumulation, HTRF TR-FRET ratio; inhibition (IP1 accumulation), % at 46.1 µM; 120,000 tested, under 10 active; active means well fitted curve in the direction sought with a large enough effect in the signal ratio, not every such curve was filed as active; inconclusive means small, poorly fitted or top-dose-only effect, or a change in a side signal; inactive means no such curve, though single readings can be large or run the other way; the % refers to the signal ratio;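 further: cells stimulated with carbachol in lithium chloride buffer; plate controls were DMSO basal wells for no effect and reference inhibitor wells for full effect; higher means more IMPase inhibition seen as more IP1 and lower FRET ratio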
Target sequence (P97697 whole entry, looked up): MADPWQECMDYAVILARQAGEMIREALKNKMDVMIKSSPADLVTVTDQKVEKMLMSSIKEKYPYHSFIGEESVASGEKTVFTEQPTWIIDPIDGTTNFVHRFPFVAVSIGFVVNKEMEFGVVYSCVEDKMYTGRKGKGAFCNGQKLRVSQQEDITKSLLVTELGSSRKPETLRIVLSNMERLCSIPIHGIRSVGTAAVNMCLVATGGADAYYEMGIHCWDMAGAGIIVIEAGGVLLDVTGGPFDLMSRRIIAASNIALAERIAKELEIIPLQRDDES
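CHO-M1, 2000 cells/well, cultured 16–30 h; cpd up to 46 uM; carbachol (50 uM solution, stimulation buffer w/ 50 mM LiCl, pH 7.4), 30 min 37C; IP-One TR-FRET, 10 min RT; Ex 320/Em 665, 620; Hill-fit AC50.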
* marks the source's active call; other numbers are inactive results; ? = inconclusive; · = no result given; [ ] = remark or other dose. Unless noted, the call rests on the fitted dose curve; in most records, active means well fitted curve in the direction sought with a large enough effect; inconclusive means small, poorly fitted or top-dose-only effect, or another doubt; inactive means no such curve, though single readings can be large; an effect the other way counts as inactive or inconclusive.

SMILES	HttQ103 aggreg	HTT cytoprotect	NPSR antag	PNC inhibitor	ALOX12 inhib	IMPase cell inh
Cn1c(N)c(C(=O)COC(=O)c2cc(C3CC3)nc3ccccc23)c(=O)n(C)c1=O	-5%	-16%	5%	51	1%	·
Cc1nn(CC(=O)O)c(C)c1N	13%[9.22 µM]	16%[10 µM]	24%	·	·	·
O=C(NCc1ccco1)c1ccccc1NS(=O)(=O)c1ccc(Cl)s1	18µM*	-18%	-9%[46.1 µM]	9	-1%	2
Cc1ccccc1CSCC(=O)NC(=O)NCc1ccco1	-8%[9.22 µM]	4%[10 µM]	-22%[46.1 µM]	-95*	-2%	4
c1ccc(CNc2ncnc3c2cnn3Cc2ccccc2)cc1	22µM*	-33%[10 µM]	-9%	12	0%	13
O=C1C=C(N(CCO)Cc2ccccc2)c2ccccc2C1=O	8.9µM*	-161%	?	·	·	·
Cc1cccc(C)c1NC(=O)Cn1c(=O)n(CCCC(=O)NCc2ccco2)c(=O)c2sccc21	-18%	-4%	-14%[46.1 µM]	-91*	-6%	1
CCOC(=O)N1CCN(C(=O)c2nn(-c3cc(OC)cc(OC)c3)c(=O)c3ccccc23)CC1	10%	18%[10 µM]	-9%[46.1 µM]	9	-4%	12
COc1cccc2c1C(=O)C=C(C)C2=O	14µM*	9%[0.074 µM]	-5%	?	-1%	·
C=CCOC(=O)NC(c1ccc(F)c(F)c1)C(C(C)=O)C(=O)OC (stereo not drawn)	·	-9%	·	·	·	·
C=CCNc1nc2c(c(=O)n(C)c(=O)n2C)n1CC	13µM*	-28%	-11%[46.1 µM]	?	7%	-7
Cc1ccc(CNC(=O)CCS(=O)(=O)c2cccc3nonc23)cc1	-11%	17%	-3%[46.1 µM]	28	-9%	18
Cc1cc(C(F)(F)F)n(-c2nc(C(=O)N/N=C/c3ccc(F)cc3)cs2)n1	?	-54%	?	-106*	5%	3
Cc1nc(NC(C)c2ccccc2)c2oc3ccccc3c2n1 (stereo not drawn)	13µM*	-29%	-8%[46.1 µM]	-30	-2%	5
O=C(/C=C/c1ccco1)Nc1cc(Cl)ccc1C(=O)O	1%	-19%[10 µM]	-38%	22	-17%	·
COc1cccc(Cn2c(=O)c(-c3ccc(Cl)cc3)nc3cnc(N4CCNCC4)nc32)c1	·	-6%	·	·	·	·
CCSc1nc2sc3c(c2c(=O)[nH]1)CC(C)(CC)OC3 (stereo not drawn)	-5%	-18%	-2%[46.1 µM]	46	5%	6
Nc1nonc1C(=O)NCCNC(=O)c1ccccc1F	7%	-10%[10 µM]	-6%[46.1 µM]	30	2%	-1
CNC(=O)COc1ncnc2sccc12	4%	-1%	3%[46.1 µM]	?	3%	5
Cn1c(N)c(C(=O)COC(=O)CCCc2c[nH]c3ccccc23)c(=O)n(C)c1=O	3%	0%[10 µM]	-18%[46.1 µM]	-80*	-7%	6
Cc1ccc(C(=O)CSc2nnc(-c3ccccc3)o2)cc1	1%	5%[10 µM]	-11%[46.1 µM]	-95*	0%	-3
CCN(C(=O)/C=C/c1ccc2c(c1)OCO2)c1ccccc1	19%	13%[10 µM]	10%	-84*	-5%	·
Cc1ccc(-c2cnn(-c3cccc([N+](=O)[O-])c3)c2N)cc1	?	-56%	-10%[46.1 µM]	-87*	-4%	0
S=C(Nc1ccc(Br)cc1Cl)NN1CCOCC1	13%	1%[10 µM]	-7%	·	·	·
O=C(CCl)Nc1ccccc1C(=O)Nc1ccc2c(c1)OCO2	2%[9.22 µM]	-35%[10 µM]	10%[7.67 µM]	·	·	·
SMILES	HttQ103 aggreg	HTT cytoprotect	NPSR antag	PNC inhibitor	ALOX12 inhib	IMPase cell inh
Cc1ccc(Oc2ccc(C(=O)NCc3ccncc3)cc2)cc1	11µM*	-96%	9%	·	·	·
C=CC[C@@H]1C=C[C@@H](O/N=C\C[C@@H]2C=C[C@H](OC(C)=O)[C@H](COC(C)=O)O2)[C@@H](CO)O1	·	-7%[10 µM]	·	·	·	·
O=[N+]([O-])c1ccccc1OCCOCCOc1cccc2cccnc12	4%	·	4%	-86*	-6%	·
COc1ccc(NC(=O)N/C=C/c2ccccc2)cc1	-4%	-29%	-5%	·	·	·
COc1ccc2c(c1)sc(N)[n+]2Cc1cc(C)cc2cccnc12	-32%	-57%[10 µM]	17%	?	2%	14
CCN(CC)Cc1ccc(Nc2ccnc3cc(Cl)ccc23)cc1O	·	14µM*	·	·	-3%	·
COC(=O)N1C(C)=Cc2ccccc2C1C/C(C)=C/C(C)=O (stereo not drawn)	·	-7%	·	·	3%[11.4 µM]	·
O=C1c2ccccc2C(=O)c2c1oc(C(F)(F)F)c2C(=O)c1ccccc1	5µM*	-98%[10 µM]	5µM*	-24	-2%	5
CCCNS(=O)(=O)c1ccc(OCC(=O)N2CCOCC2)cc1	-8%	3%[10 µM]	2%[46.1 µM]	-100*	8%	3
COc1ccc(CCNC(=O)Cn2c(=O)n(-c3ccc(C)c(F)c3)c(=O)c3sccc32)cc1OC	-11%	-3%	3%	·	·	·
FC(F)(F)c1ccc(-c2noc(-c3ccccc3)c2I)cc1	·	-93%	·	·	-1%[0.00818 µM]	·
O=C(/C=C/c1cccc([N+](=O)[O-])c1)Nn1c(-c2ccccc2F)nc2ccccc2c1=O	14%	·	8%	-118*	-10%	·
CN(C)c1ccc(C(=O)C(O)c2ccc(C(C)(C)C)cc2)cc1 (stereo not drawn)	-16%	-8%	-17%[46.1 µM]	7	0%	-4
CC1=CC(C)(C)N(S(=O)(=O)c2ccc(C)cc2)c2ccc(C)cc21	-8%[1.84 µM]	-96%	?	-90*	-7%	-1
O=S(=O)(NCCCCCNS(=O)(=O)c1ccccc1)c1ccccc1	-26%	16%[1.9 µM]	-14%[46.1 µM]	-91*	-1%	5
O=C(O)c1ccc(-c2cccc([N+](=O)[O-])c2)o1	5%[9.22 µM]	18%[10 µM]	19%	·	·	·
O=C(Nc1ccccc1C(=O)N/N=C/c1ccco1)c1ccccc1	4%	21%[10 µM]	-2%	7	-2%	·
O=S(=O)(c1ccc2c(c1)oc1ccccc12)N1CCOCC1	-4%	-4%[0.074 µM]	-10%[46.1 µM]	-81*	2%	-9
CCN1CCCC1CNC(=O)c1csc2c1CCCC2 (stereo not drawn)	-2%	12%[10 µM]	-9%[46.1 µM]	-85*	1%	3[1.84 µM]
CCCn1nc(C(=O)OCC(=O)Nc2ncc(Cl)c(C)c2Cl)c2ccccc2c1=O	12%	9%[10 µM]	12%	-113*	-2%	6
COC(=O)c1ccc2c(c1)C(C)(C)C(/C=C/c1ccccc1O)=[N+]2C	3.5µM*	-110%	-11%[46.1 µM]	-19	14µM*	5
CC(N)(C(=O)O)c1cccc(CC(=O)O)c1 (stereo not drawn)	·	-21%	·	·	·	·
CCOc1cccc(-c2nnc3n2N=C(c2cc(OC)ccc2OC)CS3)c1	-15%	-48%[10 µM]	-19%	-99*	-14%	14
Cc1cc(C(=O)Nc2sc3c(c2C#N)CCC3)no1	-7%	-82%	-7%[46.1 µM]	-85*	-7%	5
